Measurements reported in PubChem BioAssay AID1063 (University of Pittsburgh Molecular Library Screening Center, 2008).
Hit rate of the full screen: of about 200,000 compounds, about 18,000 (9%) were called active. Shown is part of a subset that was picked to be rich in actives. Values without a mark were called inactive. Cut-off read from the data, not from the text of the source: active = inhibition above about 50%; inactive = the rest.

Test: antileishmanial activity against promastigotes – primary screen (AID 1063);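 note: promastigotes grown with compound for 44 hours at 28 °C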
Details: Leishmania major promastigotes, resazurin fluorescence viability; at 10 µM; active compounds read high
For `COc1cccc(OC)c1C(=O)OCC(=O)/C(C#N)=C(\C)N`, the inhibition was -3.93%.
Work on `CCC(CC)c1nnc(NC(=O)c2nn(C)c(=O)c3ccccc23)s1` yielded an inhibition of 8.15%.
`O=C(NC(Cc1c[nH]c2ccccc12)C(=O)O)/C(=C/c1ccco1)NC(=O)c1ccccc1` (stereo unspecified) gave an inhibition of 3.28%.
Compound `CCCCC1N2CC3([N+](=O)[O-])CN1CC([N+](=O)[O-])(C2)C3(C)C` (stereo unspecified) has an inhibition of -3.35%.
For `CCN(CC)CC(=O)Nc1sc2c(c1C(=O)c1ccccc1C)CCC2`, the inhibition was 47.2%.
In the case of `OCCC1CN(Cc2cnc(-c3ccccc3)s2)CCN1CCc1ccccc1` (stereo unspecified), the inhibition is reported as 83.7% (active).
Work on `O=C(Nc1cccc(O)c1)c1ccc(C(=O)c2ccccc2)o1` yielded an inhibition of 26.7%.
With `Cc1cc(C(=O)NNC(=O)CCC2CCCCC2)c(C)o1` the inhibition was -8.93%.
For `Cc1ccc(-c2nc(-c3cccnc3)sc2CC(=O)Nc2ccc(C)c(Cl)c2)cc1`, the inhibition was 78.2% (active).
In the case of `O=C(CN1CCCCC1)N1c2ccccc2Sc2ccc(C(F)(F)F)cc21`, the inhibition is reported as 92% (active).
`Nc1nc(-c2sc3nc4c(cc3c2N)CCCC4)nc(N2CCOCC2)n1` gave an inhibition of 47%.
`Cc1ccc2c(C(=O)CN3CCCC3)c(C)[nH]c2c1` gave an inhibition of 8.69%.
With `CC1=CC(C)(C)Nc2ccc(OC(=O)C(Cc3ccccc3)N3C(=O)C4CCCCC4C3=O)cc21` (stereo unspecified) the inhibition was 65.6% (active).
Work on `CN1/C(=C\C(=O)c2oc3ccccc3c2N)C(C)(C)c2ccccc21` yielded an inhibition of 5.73%.
`CN(CCN1CCOCC1)Cc1nc(-c2ccc3c(c2)OCO3)no1` gave an inhibition of 39.3%.
In the case of `CC1(C)CC(=O)C(C2c3ccccc3S(=O)(=O)c3ccccc32)C(=O)C1`, the inhibition is reported as -3.12%.
Compound `Cc1ccc2nc(-c3ccncc3)cc(C(=O)Nc3ccc4c(c3)OCCO4)c2c1` has an inhibition of 5.91%.
Work on `O=C(NC1CCCCC1)c1cc([N+](=O)[O-])ccc1N1CCOCC1` yielded an inhibition of -6.49%.
With `Cc1ccc(-n2ncc3c(=O)n(-c4ccc(C)c(C)c4)c(-c4ccco4)nc32)cc1` the inhibition was 51.5% (active).
With `O=C(N/N=C/c1ccc(Cl)cc1)c1nc2ccc([N+](=O)[O-])cc2c(=O)[nH]1` the inhibition was 13.4%.
Compound `CCN(CC)C(=O)Cn1cc(S(=O)(=O)CC(=O)NCc2ccc3c(c2)OCO3)c2ccccc21` has an inhibition of -2.2%.
`O=C(COC(=O)c1ccncc1)c1ccccc1` gave an inhibition of -4.89%.
In the case of `Cc1noc(C)c1/C=N/Nc1ccc2ccccc2n1`, the inhibition is reported as 56.6% (active).
Work on `COCCNC(=O)/C(C#N)=C/c1cccc(OCc2ccccc2)c1` yielded an inhibition of 47%.
Compound `Clc1ncn(CCOc2ccccc2)c1Cl` has an inhibition of -6.41%.
In the case of `C/C(=N\NC(=O)COc1c(C)cccc1C)c1cccs1`, the inhibition is reported as 2.87%.
Work on `Cc1cc(-c2csc(N)n2)c(C)n1Cc1ccccc1` yielded an inhibition of 7.08%.
In the case of `Cc1ccc(N(Cc2ccc(C(=O)Nc3ccccc3C(=O)NCc3ccco3)cc2)S(C)(=O)=O)cc1C`, the inhibition is reported as 61.3% (active).
`COC(=O)C1=C(C)N(C)C(=S)NC1c1cc(OC)ccc1OC` (stereo unspecified) showed an inhibition of 3.3%.
`O=C(Nc1ccc2oc(-c3ccccc3F)nc2c1)c1ccco1` gave an inhibition of 9.45%.
For `C/C(Cn1nnc2ccccc21)=N\OC(=O)c1cc(F)c(F)cc1Cl`, the inhibition was 2.7%.
In the case of `C[n+]1ccccc1C1CCCC/C1=N\Nc1ccc([N+](=O)[O-])cc1[N+](=O)[O-]` (stereo unspecified), the inhibition is reported as -1.09%.
For `COc1cc(NC(=O)c2cccnc2SC)cc(OC)c1`, the inhibition was 1.73%.
In the case of `CCOc1ccc(CCN2C(=O)c3cccnc3C2=O)cc1OCC`, the inhibition is reported as -10.8%.
In the case of `O=C(Nc1ccccc1)O/N=C1\CCCCC1c1ccc([N+](=O)[O-])cc1[N+](=O)[O-]` (stereo unspecified), the inhibition is reported as 99.6% (active).
In the case of `CC1CC(C)CN(CC(=O)N2c3ccccc3CCc3ccccc32)C1` (stereo unspecified), the inhibition is reported as 18.5%.
Work on `CCOC(=O)C(C)n1nc(-c2ccccc2)c2ccccc2c1=O` (stereo unspecified) yielded an inhibition of 12.5%.
In the case of `CCOC(=O)C1CCN(C(=O)Cn2cc(C#N)c3ccccc32)CC1`, the inhibition is reported as 0.22%.
For `CC1CN(CCOc2ccccc2[N+](=O)[O-])CC(C)O1` (stereo unspecified), the inhibition was 8.57%.
`CCOC(=O)c1sc(=S)n2c1[nH]c(=O)c1ccc(C(=O)OC)cc12` gave an inhibition of -7.11%.
`O=C(C1=C[C@H](c2ccc(C(F)(F)F)cc2)C[C@H](OCc2ccc(CO)cc2)O1)N1CCN(Cc2ccccc2)CC1` gave an inhibition of 25.6%.
`COc1cccc(C(=O)Oc2cc(C)[nH]c(=O)c2[N+](=O)[O-])c1` showed an inhibition of 5.78%.
Work on `COC(=O)c1c(C)[nH]c(C)c1-c1ccc([N+](=O)[O-])cc1` yielded an inhibition of 12.6%.
For `COc1ccc(/C=N/NC(=O)Cn2cc(C(F)(F)F)ccc2=O)cc1`, the inhibition was 4.79%.
For `CCCNC(=O)NC(=O)COC(=O)CC(NC(N)=O)c1ccc(Cl)cc1` (stereo unspecified), the inhibition was 56.2% (active).
`CCOC(=O)N1CCN(C(=O)CSc2ccc(Cl)cc2)CC1` gave an inhibition of -6.22%.
In the case of `O=C(NCC1COc2ccccc2O1)C1(c2ccccc2)CCCC1` (stereo unspecified), the inhibition is reported as 4.71%.
Work on `CCOC(=O)c1sc(-c2cccc([N+](=O)[O-])c2)cc1N` yielded an inhibition of 4.06%.
With `Cc1cccc(N2CCN(C(c3ccccc3)c3nnnn3CC3CCCO3)CC2)c1C` (stereo unspecified) the inhibition was 75.9% (active).
For `CNC(=O)c1[nH]cnc1C(=O)N[C@@H](CC(C)C)C(=O)OCc1ccccc1`, the inhibition was 0.78%.
Work on `O=C(CS(=O)(=O)c1ccccc1)Nc1ccc(S(=O)(=O)Nc2ccccn2)cc1` yielded an inhibition of -6.61%.
For `CCN(C(=O)COC(=O)/C=C/c1nc2ccccc2s1)C1CCS(=O)(=O)C1` (stereo unspecified), the inhibition was -2.12%.
Compound `CC1CCCN(CC(O)COCc2ccccc2)C1` (stereo unspecified) has an inhibition of 11%.
With `CCOC(=O)C1CCCN(C(=O)COc2ccc(N(C)S(=O)(=O)c3ccc(C)cc3)cc2)C1` (stereo unspecified) the inhibition was 27.7%.
Compound `COc1ccc(-c2csc(-c3cccs3)n2)cc1OC` has an inhibition of 0.19%.
`CC1(C)CC(=O)C=C(N2CCOCC2)C1` showed an inhibition of -0.57%.
For `CCOc1cccc(SCc2noc(C(=O)NC(C)C)c2C(=O)O)c1`, the inhibition was -11.1%.
Work on `O=C(NCCOCc1ccc(Cl)cc1)c1ncn[nH]1` yielded an inhibition of 24.4%.
With `CN(CC#CCC(c1ccccc1)c1ccccc1)C(C)(C)C` the inhibition was 100% (active).
In the case of `O=C(OCC(=O)c1cccs1)c1ccc([N+](=O)[O-])o1`, the inhibition is reported as 13.5%.
For `O=C(CCCc1ccccc1)NCc1ccccc1`, the inhibition was -8%.
